SMILES strings stand for the structures. The whole screen tested about 67,000 compounds, of which about 300 (0.45%) showed an effect of 50% or more. Shown is part of a subset that was picked to be rich in strong results.

Sequence of Polyketide synthase Pks13 (Mycobacterium tuberculosis (strain ATCC 25618 / H37Rv)) (I6X8D2 whole entry): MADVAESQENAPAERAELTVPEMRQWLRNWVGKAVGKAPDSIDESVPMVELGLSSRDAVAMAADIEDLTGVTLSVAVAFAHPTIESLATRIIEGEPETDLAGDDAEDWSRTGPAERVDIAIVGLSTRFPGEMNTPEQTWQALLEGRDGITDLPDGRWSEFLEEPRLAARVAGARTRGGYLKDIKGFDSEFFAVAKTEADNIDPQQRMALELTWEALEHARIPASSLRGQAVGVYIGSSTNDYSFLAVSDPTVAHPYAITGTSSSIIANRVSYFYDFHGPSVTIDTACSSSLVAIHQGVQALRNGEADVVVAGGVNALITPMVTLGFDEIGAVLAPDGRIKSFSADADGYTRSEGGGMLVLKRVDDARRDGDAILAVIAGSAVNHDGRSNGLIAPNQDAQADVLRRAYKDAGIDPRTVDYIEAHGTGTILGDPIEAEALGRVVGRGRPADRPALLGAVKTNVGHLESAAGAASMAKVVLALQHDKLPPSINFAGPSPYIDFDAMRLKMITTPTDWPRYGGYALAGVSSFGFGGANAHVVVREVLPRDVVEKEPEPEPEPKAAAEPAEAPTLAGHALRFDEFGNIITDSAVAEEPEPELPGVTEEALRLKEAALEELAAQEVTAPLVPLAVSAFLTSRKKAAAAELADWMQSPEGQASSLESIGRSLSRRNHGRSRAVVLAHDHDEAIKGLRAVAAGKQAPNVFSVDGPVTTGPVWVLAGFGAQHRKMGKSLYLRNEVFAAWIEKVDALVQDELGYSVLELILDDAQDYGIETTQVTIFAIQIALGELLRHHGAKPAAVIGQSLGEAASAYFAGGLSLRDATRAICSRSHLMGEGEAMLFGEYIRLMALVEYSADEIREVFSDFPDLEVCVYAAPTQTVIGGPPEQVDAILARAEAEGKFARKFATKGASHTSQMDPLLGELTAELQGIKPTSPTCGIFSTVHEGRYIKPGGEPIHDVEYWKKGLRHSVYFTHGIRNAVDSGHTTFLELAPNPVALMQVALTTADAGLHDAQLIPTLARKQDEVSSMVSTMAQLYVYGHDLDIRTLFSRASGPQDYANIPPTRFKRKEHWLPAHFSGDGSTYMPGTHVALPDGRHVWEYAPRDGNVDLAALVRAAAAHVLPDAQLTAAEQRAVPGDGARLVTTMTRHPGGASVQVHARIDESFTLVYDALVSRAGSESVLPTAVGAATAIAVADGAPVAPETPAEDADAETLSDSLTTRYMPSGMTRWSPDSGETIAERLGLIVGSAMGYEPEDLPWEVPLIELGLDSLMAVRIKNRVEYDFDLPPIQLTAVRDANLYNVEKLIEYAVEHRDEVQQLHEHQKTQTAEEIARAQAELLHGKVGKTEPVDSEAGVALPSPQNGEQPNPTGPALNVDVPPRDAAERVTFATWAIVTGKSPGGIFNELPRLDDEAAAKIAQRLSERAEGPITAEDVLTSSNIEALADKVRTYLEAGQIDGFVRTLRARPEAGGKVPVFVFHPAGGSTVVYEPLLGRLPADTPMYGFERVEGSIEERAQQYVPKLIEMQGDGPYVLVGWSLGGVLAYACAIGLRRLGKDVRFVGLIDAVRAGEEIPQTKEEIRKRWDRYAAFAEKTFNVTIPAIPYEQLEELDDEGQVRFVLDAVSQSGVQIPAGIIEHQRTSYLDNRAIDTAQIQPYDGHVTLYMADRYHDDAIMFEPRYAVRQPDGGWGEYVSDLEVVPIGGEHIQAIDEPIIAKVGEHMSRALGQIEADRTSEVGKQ

The assay concerns the target Polyketide synthase Pks13 (Mycobacterium tuberculosis (strain ATCC 25618 / H37Rv)) (UniProt I6X8D2). Description: Mycobacterium tuberculosis Polyketide synthase 13 Thioesterase (PKS13). The class given is functional. Further details: scale not given: in the data most compounds retested in dose-response had high values. The note with it: 30 µM.
Take `C1CCN(CCO[C@@H]2CC[C@H]3[C@H]2OCCN3CC2CCOCC2)C1`: the Percent Effect was -4.73%. For `CC(NC(=O)CN(C)S(C)(=O)=O)c1nnc2n1CCCCC2` (centres undefined), the Percent Effect stood at 76.2%. The figure for `COCCN1C[C@H]2CC[C@@H]1CN(Cc1nc3ccccc3n1C)C2` is -34.6%; for `CCOC(=O)[C@@H]1[C@@H](c2ccccc2)CN2CCN(C(C)=O)C[C@H]12` it is 0.569%. On to `CC(NC(=O)COCC(F)(F)F)c1nnc2n1CCCCC2` (centres undefined), for which the Percent Effect came to -15.5%. As for `Cn1cc(CN2CC[C@@H]3[C@@H]2CCN3Cc2ccc3c(c2)OCO3)cn1`, the figure is -41.2%. As for `CNC(=O)c1cc2c(nc1NC(C)C)CCNCC2`, the figure is 73.6%; as for `CCC(CNC(=O)CNC(C)=O)Oc1cccc(F)c1` (centres undefined), -7.54%.

As for `CC(=O)NCCNC(=O)c1cnc(-c2ccc(C)cc2C)s1`, the Percent Effect turned out to be 10.8%. As for `O=C(C[C@@H]1COC[C@H]2CN(C3CCC3)C[C@@H]12)NCc1cccnc1`, the figure is 0.641%; as for `CCOc1cc(/C=C/c2ncc(C(=O)O)s2)cc(Br)c1OC`, 17.1%. As for `O=C(c1ccc(COc2ccccc2Cl)o1)N1N=CCC1(O)C(F)(F)F` (centres undefined), the figure is 37.5%. As for `COCCNC(=O)[C@@]12CCO[C@@H]1CCN(Cc1cc(C)on1)C2`, the figure is -12.3%; as for `Cc1ccc(N2CCCC3(COCCN(c4nccs4)C3)C2)nn1` (centres undefined), -10.9%. Regarding `O=C1CC(c2ccco2)c2sc(C(=O)O)c(-c3ccccc3)c2N1` (centres undefined), the Percent Effect turned out to be 65.6%. As to `CO[C@@H]1CC[C@H]2[C@H]1OCCN2CC1CC1`, the Percent Effect was -4.52%. Consider `CCc1ccc(CN2CC[C@H]3C[C@H](c4nnc(C)[nH]4)O[C@@H]3C2)o1`, for which the Percent Effect is 32%. The figure for `CCc1cccc(C)c1NC(=O)C1CC(=O)N(Cc2ccccn2)C1` (centres undefined) is 58.8%; for `O=S(=O)(c1c(N2CCCC2)ccc2nonc12)N1CCCC1` it is 32.4%. The figure for `COc1ccc2[nH]cc(-c3ccnc(NC4CCCC4)n3)c2c1` is 18.6%; for `NC(=O)N1CCCC(C(=O)N2CCN(c3nsc4ccccc34)CC2)C1` (centres undefined) it is -37.1%; for `CC1CCN(S(=O)(=O)c2cccn(CC(=O)NC(C)(C)C)c2=O)CC1` it is -9.8%. As for `COCCN1CCc2cc(C(=O)NCC3CC3)c(NC(C)C)nc2CC1`, the figure is 68.2%. Take `Cn1cncc1C(=O)N1C[C@@H]2CCN(c3cnccn3)C[C@@H]2C1`: the Percent Effect is -6.26%. For the compound `Cc1cc(S(=O)(=O)Nc2cccc(-n3cccc3)c2)sc1C(=O)O`, the Percent Effect came to 74%. As for `Cc1noc([C@@H]2C[C@H]3OCC[C@H]3N(S(=O)(=O)c3ccccc3)C2)n1`, the figure is -2.66%. The figure for `c1ccc(CN2CCN3C[C@H](Oc4cccnc4)C[C@H]3C2)nc1` is -35.4%; for `CC(C)N(CCC#N)C(=O)c1cnc(-c2ccc3c(c2)OCO3)s1` it is 46.5%; for `Cc1cc(-c2cnn(CCNC(=O)c3cnn(C)c3)c2C2CC2)on1` it is -12.5%.

For `CCn1c(Cn2cncn2)nnc1C1CCN(C[C@H]2[C@@H]3CNC[C@@H]32)CC1`, the Percent Effect is -3.59%. For `CN1CC[C@H]2CN(C(=O)c3csc(Cc4ccccc4)n3)C[C@H]21`, the Percent Effect stood at -37.9%. The figure for `Cn1nnc(NCc2ccc(-c3ccc(Br)cc3)o2)n1` is 13.4%; for `O=C(NCCCO)c1cc(-c2cc[nH]n2)n2ccccc12` it is 48.6%; for `Cc1ccc(CN2C[C@@H]3[C@@H](C(=O)NCC(C)C)CCS(=O)(=O)[C@@H]3C2)cc1` it is -36.5%. Consider `COc1ccccc1-n1c(C)cc(CNC(=O)NC(C)C)c1C`, for which the Percent Effect is 0.233%. As for `O=C1C[C@H]2[C@H](CCN2C(=O)c2cc[nH]n2)N1Cc1cccnc1`, the figure is -24.8%; as for `Cc1ncc(CNCC(C)O)c2cc(C(=O)c3ccc(Br)cc3)oc12` (centres undefined), 53.8%. The figure for `CNC(=O)c1cc2c(nc1NCC(C)C)CCN(c1ncccn1)CC2` is 16.7%; for `COc1ccc2nc(C[C@@H]3C[C@@H](C(C)C)[C@H](CN(C)C)C=C3C)[nH]c2n1` it is -71.1%; for `Cc1cccc(CN2C[C@@H]3CCCO[C@@H]3[C@H](Nc3ccccn3)C2)n1` it is -13.2%.

For the compound `CC(C)c1nc(CN(C)C2CCN(CCNS(C)(=O)=O)C2)no1` (centres undefined), the Percent Effect amounted to 93.5%. `Cc1c(C2=NS(=O)(=O)N(C)C(C(=O)Nc3ccc(Br)cc3)=C2)cnn1C`: the Percent Effect is 47%.

For `O=C(C1CCCCC1)N1C[C@H]2CNC[C@H]2C1`, the Percent Effect is -22.2%. As for `Cn1cncc1CN1C[C@@H]2OCCN(c3ncccn3)[C@@H]2C1`, the figure is -16.4%. As for `O=C(NCc1ccccn1)[C@H]1COC[C@H]2CN(C3CCCC3)C[C@H]21`, the figure is -25.1%; as for `CSCc1ccc(N2CCC(C(O)Cc3ccccc3)CC2)nc1` (centres undefined), 101%. As for `Cc1ccc(N2CC[C@H]3O[C@H](C(=O)NCc4ccco4)CC[C@H]32)nn1`, the figure is -3.57%; as for `Cc1nc([C@@H]2C[C@@H]3CCN(Cc4cnn(C)c4)C[C@H]3O2)sc1C`, -30.4%; as for `COC(=O)c1sc2cccc(F)c2c1CNC(=O)C1CCCO1` (centres undefined), 1.86%. Turning to `O=C(O)c1csc(S(=O)(=O)Nc2cccc(OC(F)F)c2)c1`, the Percent Effect is 24.7%. The figure for `Cn1cnc(S(=O)(=O)N2CCO[C@H]3[C@H](OCC4CC4)CC[C@@H]32)c1` is -28.3%; for `Cn1c(NCC(=O)N2CCCCC2)c(C#N)c(=O)n(C)c1=O` it is -9.87%. As for `CSc1ccc2cc(CN(C)CCCN(C)C)c(=O)[nH]c2c1`, the figure is 6.22%; as for `CS(=O)(=O)N1CCCC1c1cccc(Cc2ccccc2F)n1` (centres undefined), 51.8%. As for `Cc1cc(CN2CCN(CC3CC3)[C@@H]3CS(=O)(=O)C[C@@H]32)ccc1F`, the figure is -14.2%; as for `CN(Cc1cncnc1)[C@@H]1CN(C(=O)C2CC2)[C@@H]2CCCO[C@H]12`, -10.1%; as for `Cn1nccc1CCC(=O)N1CCOC(c2cnccn2)C1` (centres undefined), 4.28%. For the compound `c1ccc2c(c1)C(NC1CCCC1)CC21CCNCC1` (centres undefined), the Percent Effect was -6.43%.

Turning to `CC(C)c1nnc(NC(=O)CSCc2cc(=O)n3ccccc3n2)s1`, the Percent Effect was -12.4%. As for `CCN1C[C@H]2CCN(C(=O)Nc3ccccc3C)CC[C@H]2S1(=O)=O`, the figure is -46.2%. As for `O=S(=O)(c1ccccc1)N1C[C@@H]2COC[C@]2(CN2CCOCC2)C1`, the Percent Effect was 27.2%. As for `CC(=O)N1CCS(=O)(=O)[C@@H]2CCN(CC(C)C)CC[C@@H]21`, the figure is -16.8%. The figure for `CNc1cc(C)nc(NCc2cc(C)cc3c(C)c(C)[nH]c23)n1` is 13%; for `CC(C)Nc1nc2c(cc1C(=O)NCC1CC1)CCN(S(C)(=O)=O)CC2` it is 85.6%. As for `O=C1CC(NCc2cnc(C3CCCCC3)nc2)CN1c1ccccc1` (centres undefined), the figure is -18%; as for `O=C(NCc1cccc(F)c1)N1CCc2ncnc(NC3CC3)c2CC1`, -9.48%. Consider `CCCNC(=O)c1nc2c(o1)CN(C(=O)CN(C)C)C2`, for which the Percent Effect was -38.7%. In the case of `CCCOc1ccc(CNc2cncc(-n3cccn3)n2)cc1`, the Percent Effect is 34.6%. As for `O=S(=O)(c1c(N2CCCCC2)ccc2nonc12)N1CCCCC1`, the figure is 51.7%. As to `NC(=O)N1CCCN(CCc2nc(-c3cccc(Cl)c3)no2)CC1`, the Percent Effect turned out to be 55.5%. As for `O=C(NC1CC1)[C@@H]1C[C@@H]2CCN(Cc3ccoc3)C[C@@H]2O1`, the figure is -9.29%; as for `COc1ncccc1CN1C[C@H]2CCN(C(C)C)C[C@H]2C1`, 8.32%. As for `CC(=O)N1CCO[C@@H]2CN(C(=O)c3ccccc3)CC[C@@H]2C1`, the figure is 7.28%; as for `CCOc1cccc(NS(=O)(=O)c2cc(C)c(C(=O)O)s2)c1`, 33.3%; as for `CCc1nc2n(n1)CC(NCc1ncc(-c3ccccc3)o1)CC2` (centres undefined), 108%.

With `O=C(C1CCOCC1)N1C[C@H](OCc2cccnc2)[C@H]2COC[C@H]21`, the Percent Effect was -10.6%. As for `COC(=O)CNC(=O)c1cn(-c2ccccn2)c(=O)c2ccccc12`, the figure is 41.4%; as for `c1cc(CN2CC[C@H]3CO[C@H](CN4CCOCC4)[C@H]3C2)cs1`, -3.35%; as for `COc1ccccc1CN1CCCC(Cc2nccnc2N)C1` (centres undefined), -2.41%.

With `Cc1ccc(C(=O)N2CCN(c3ncnc4nc(N)ccc34)CC2)cc1`, the Percent Effect was found to be -11.7%. The figure for `O=S(=O)(Nc1cnc(N2CCOCC2)nc1)c1ccc(C(F)(F)F)cc1` is -20.2%. The figure for `CN1CCCC[C@@H]2[C@H]1[C@@H](c1ccccc1)CCN2C(=O)c1ccccc1` is -32%; for `c1cnc(N2CCC3(CC2)CC(NCC2CC2)c2ccccc23)nc1` (centres undefined) it is 2.19%; for `COCC(=O)N1CC[C@@H]2O[C@H](COCc3ccncc3)CC[C@@H]21` it is -12.9%.

As for `COc1ccc2nc(C3CC3)cc(C(=O)NCC(=O)N(C)C)c2c1`, the Percent Effect was -13.4%. As for `COCc1noc(-c2ccc(N(C)Cc3cc(C)no3)nc2)n1`, the figure is -8.23%. The figure for `CNS(=O)(=O)c1csc(C(=O)N(C)Cc2ccccc2C)c1` is 51.6%. The figure for `CCCN1CCN(Cc2cccc(OC(C)C)c2)[C@H]2CS(=O)(=O)C[C@H]21` is -8.54%; for `Cc1ccc(-c2ncc(C(=O)NCCNC(=O)C(C)C)s2)c(C)c1` it is 1.54%; for `CN1C(=O)[C@H]2CC[C@@H]1CN(C(=O)c1sccc1S(N)(=O)=O)C2` it is -33.4%.

For the compound `CNC(=O)CNC1CC2(CCN(c3ncccn3)CC2)c2ccccc21` (centres undefined), the Percent Effect stood at 61.9%. For `COc1ccc(NC(C)C(=O)N2CCN(c3ncccn3)CC2)cn1` (centres undefined), the Percent Effect was 4.94%.

`CC(C)c1cc(N2CCC[C@H](N)C2)n2nccc2n1`: the Percent Effect is -7.75%.

For `Cc1ccc(-c2noc(CC[C@@H]3CCCN4CCCC[C@H]34)n2)nn1`, the Percent Effect is -24.6%.

Turning to `Cc1cc(S(=O)(=O)Nc2cccc(I)c2)sc1C(=O)O`, the Percent Effect is 70%.

As to `c1cnn(CCCO[C@@H]2CC[C@H]3[C@H]2OCCN3CC2CC2)c1`, the Percent Effect was -15.8%. For the compound `NC(=O)c1cc(-c2cccc(C(=O)O)c2)cs1`, the Percent Effect is -10.7%. As for `O=C(O)[C@]12CCCN(Cc3ccccn3)[C@@H]1CCN(c1cnccn1)C2`, the figure is 95.4%; as for `COCCN1C(=O)[C@H]2CC[C@@H]1CN(c1ncccn1)C2`, 1.06%; as for `CCc1ccc(NC(=O)N2C[C@H]3C[C@H](C(=O)N4CCCC4)[C@@H](C2)O3)cc1`, -33.7%.

For the compound `Cc1cc(C(=O)NCc2cc(C)oc2C)no1`, the Percent Effect was determined as 59.4%.

Take `COCCN1C[C@H]2CCN(C(=O)c3cc(C)on3)CC[C@H]2S1(=O)=O`: the Percent Effect is -423%. As for `CCc1nc2n(n1)CC(NCc1cnc(-c3ccccc3)nc1)CC2` (centres undefined), the figure is -15%; as for `O=S(=O)(c1ccc(N2CCCCC2)c2nonc12)N1CCCCC1`, 29.3%. As for `Cc1cc(NCCO)nc(-c2ccccc2O)n1`, the figure is 19.7%; as for `COc1cccc(C(=O)N2CCc3c(nc(N)[nH]c3=O)C2)c1C`, 79.5%.

Turning to `COCC(=O)N1C[C@H]2CNC[C@@]2(C(=O)NCc2cccc3[nH]ccc23)C1`, the Percent Effect was -18.7%. As for `CN(C)c1nccc(N2CCO[C@H]3CN(Cc4ccco4)C[C@H]32)n1`, the figure is -3.24%; as for `Cc1cc(-c2cnc(NC3CCCC3)nc2-c2ccco2)on1`, 27.1%.
